Experimental data as given in the supplement of paper PMC7156485.
± gives the standard deviation of the averaged measurements.

How the values were obtained:
Conditions in all cases: concentration: 10 µM; 24 h
HCC1569 [1] = experiment: cell number relative to DMSO (% of DMSO); higher = more cells (less growth inhibition / toxicity)
Summary of the method: (§1)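 Six fields per well were imaged at ×10 after the cells were fixed in 3.7% formaldehyde and stained with a rabbit anti-H1.0 antibody, an AlexaFluor 647 secondary and DAPI. The HCC1569 and TDF cells had been plated at 800 per well in 384-well plates (RPMI, 10% FBS) and treated in triplicate with compounds at 10 µM for 24 h at 37 °C. The values are the median of replicates of H1.0 nuclear intensity or cell number, as percent of the plate control. Smoothing for positional effects was applied to HCC1569 data.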

TDF [2] = experiment: as above
Summary of the method: as §1

TDF [3] = experiment: H1.0 immunofluorescence intensity relative to DMSO (% of DMSO); higher = stronger H1.0 induction, active = 120 or more
Summary of the method: as §1

HCC1569 [4] = experiment: H1.0 immunofluorescence intensity relative to DMSO (% of DMSO); higher = stronger H1.0 induction, active = 140 or more
Summary of the method: as §1
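For H1.0 immunofluorescence intensity relative to DMSO in this document: TDF is a line of transformed human dermal fibroblasts of mesenchymal origin.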
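For cell number relative to DMSO in this document: TDF denotes transformed human dermal fibroblasts of mesenchymal origin.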

Question: What does the source list for `O=C(O)CCCc1ccc(N(CCCl)CCCl)cc1` [Chlorambucil]?
Answer: cell number (HCC1569 [1]): 86.2 ± 2.5; cell number (TDF [2]): 85.1 ± 7.6; H1.0 immunofluorescence intensity (TDF [3]): 97.1 (inactive); H1.0 immunofluorescence intensity (HCC1569 [4]): 98.4 (inactive)

Question: What does the source list for `COc1cc2c(cc1OC)C(C)NCC2` (configuration not stated) [Salsolodine]?
Answer: cell number (HCC1569 [1]): 105; cell number (TDF [2]): 97.2; H1.0 immunofluorescence intensity (TDF [3]): 88.7 (inactive); H1.0 immunofluorescence intensity (HCC1569 [4]): 86.3 (inactive)

Question: `CCCCCCCCCCCCCC(=O)OC1C(C)C2(O)C(C=C(CO)CC3(O)C(=O)C(C)=CC32)C2C(C)(C)C12OC(C)=O` (stereo not drawn) [4alpha-Phorbol-12-myristate-13-acetate] was tested. Which cell number (HCC1569 [1]) did it give?
Answer: 98.4

Question: And the cell number (TDF [2])?
Answer: 111

Question: What about the H1.0 immunofluorescence intensity (TDF [3]) of the same compound?
Answer: 95.6 (inactive)

Question: What about the H1.0 immunofluorescence intensity (HCC1569 [4]) of the same compound?
Answer: 108 (inactive)

Question: With `COc1ccc(-n2nc(C(F)(F)F)cc2-c2ccc(Cl)cc2)cc1` as the compound, how does the cell number (HCC1569 [1]) read?
Answer: 104

Question: What about the cell number (TDF [2]) of the same compound?
Answer: 106

Question: What about the H1.0 immunofluorescence intensity (TDF [3]) of the same compound?
Answer: 87.5 (inactive)

Question: What about the H1.0 immunofluorescence intensity (HCC1569 [4]) of the same compound?
Answer: 90.3 (inactive)

Question: With `CCC(C)C(=O)OC1C(O)C2C(CN3CC(C)CCC3C2(C)O)C2CC34OC5(O)C(OC(=O)C(C)(O)C(C)O)CCC3(C)C5C(OC(C)=O)C(OC(C)=O)C4C21O` (configuration not stated) [Protoveratrine B] as the compound, how does the cell number (HCC1569 [1]) read?
Answer: 104

Question: And the cell number (TDF [2])?
Answer: 97.9

Question: And the H1.0 immunofluorescence intensity (TDF [3])?
Answer: 106 (inactive)

Question: And the H1.0 immunofluorescence intensity (HCC1569 [4])?
Answer: 93.2 (inactive)

Question: What does the source list for `CC1CC=CC2C3OC3(C)C(C)C3C(Cc4ccccc4)NC(=O)C23OC(=O)OC=CC(C)(O)C1=O` (configuration not stated) [Cytochalasin E]?
Answer: cell number (HCC1569 [1]): 63.3; cell number (TDF [2]): 32.4; H1.0 immunofluorescence intensity (TDF [3]): 226 (active); H1.0 immunofluorescence intensity (HCC1569 [4]): 247 (active)

Question: What does the source list for `CNc1ccc2oc(CC3OC4(CCC3C)OC(C(C)C(=O)c3ccc[nH]3)C(C)CC4C)nc2c1C(=O)O` (configuration not stated) [Calcimycin]?
Answer: cell number (HCC1569 [1]): 43.8; cell number (TDF [2]): 23.3; H1.0 immunofluorescence intensity (TDF [3]): 180 (active); H1.0 immunofluorescence intensity (HCC1569 [4]): 128 (inactive)

Question: Which cell number (HCC1569 [1]) does the source give for `COc1ccc(C(=O)OC2CCC3(C)C4CCC5C6(O)CC(O)C7(O)C(CN8CC(C)CCC8C7(C)O)C6(O)CC53OC24O)cc1OC` (configuration not stated) [Veratridine] here?
Answer: 107

Question: What about the cell number (TDF [2]) of the same compound?
Answer: 97.2

Question: And the H1.0 immunofluorescence intensity (TDF [3])?
Answer: 96.7 (inactive)

Question: What about the H1.0 immunofluorescence intensity (HCC1569 [4]) of the same compound?
Answer: 81.9 (inactive)
